Assay results as given in the supplement of paper PMC6555819.

Assays:
Assay in all cases: PBM binding z-score (relative to random genomic background probes); higher = stronger binding; sequences stand for … in GC…GCGATTGACAGCGTAGAATGAAGG
[1] = tested on: RARb homodimer (NR concentration 270 nM)
Procedure, shortened: (§1)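 Custom Agilent 4×180K protein-binding microarrays carried double-stranded probes, each with a 34-nt variable region. These regions held direct-repeat seeds, single-nucleotide variants, half-site ablations and random human genomic background sequences. Ligand-free nuclear receptor dimers were incubated on the arrays for 1 h, antibodies against each partner (one per run) detected binding, and scanned fluorescence was regression-normalized. Binding z-scores take the random background probes as reference.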

[2] = tested on: RARg:RXRa (NR concentration 270 nM, RXRa partner concentration 90 nM)
Procedure, shortened: as §1

[3] = tested on: RARg homodimer (NR concentration 270 nM)
Procedure, shortened: as §1

[4] = tested on: RXRa DBDmut IVT, anti-RXR (DBD mutation: RXRa K156A/R161A, NR concentration 90 nM)
Procedure, shortened: as §1

[5] = tested on: RXRa homodimer (NR concentration 180 nM)
Procedure, shortened: as §1

[6] = tested on: THRa:RXRa (NR concentration 90 nM, RXRa partner concentration 90 nM)
Procedure, shortened: as §1

[7] = tested on: THRa homodimer (NR concentration 90 nM)
Procedure, shortened: as §1

[8] = tested on: VDR homodimer (NR concentration 270 nM)
Procedure, shortened: as §1

Sequence: TCAATGAGGTTAAAGATCAGGGAACGTGGCGTCG
- PBM binding z-score [1]: 0.614
- PBM binding z-score [2]: 2.41
- PBM binding z-score [3]: 1.32
- PBM binding z-score [4]: 1.88
- PBM binding z-score [5]: 4.18
- PBM binding z-score [6]: 2.42
- PBM binding z-score [7]: 0.288
- PBM binding z-score [8]: 0.855

Sequence: TTACCAAGGTGAAGGTCGTTGCTCCCTCTGTAGA
- PBM binding z-score [1]: 2.04
- PBM binding z-score [2]: 1.25
- PBM binding z-score [3]: 1.15
- PBM binding z-score [4]: 0.573
- PBM binding z-score [5]: 1.59
- PBM binding z-score [6]: 2.37
- PBM binding z-score [7]: 1.06
- PBM binding z-score [8]: 1.43

Sequence: ATCGAGAGGTCGAGGTGAGTATAGAGAAAGGGAA
- PBM binding z-score [1]: 2.04
- PBM binding z-score [2]: 3.39
- PBM binding z-score [3]: 3.48
- PBM binding z-score [4]: 1.2
- PBM binding z-score [5]: 3.51
- PBM binding z-score [6]: 2.76
- PBM binding z-score [7]: 0.486
- PBM binding z-score [8]: 0.635

Sequence: TCTCGGAGGACACGAAAGGTCAGAGATCGACATC
- PBM binding z-score [1]: 4.63
- PBM binding z-score [2]: 5.05
- PBM binding z-score [3]: 5.73
- PBM binding z-score [4]: 1.17
- PBM binding z-score [5]: 4.6
- PBM binding z-score [6]: 3.87
- PBM binding z-score [7]: 1.53
- PBM binding z-score [8]: 1.12

Sequence: TCAAATAGGTAAATGCTAGGTGAAAGTCCGATCT
- PBM binding z-score [1]: 0.514
- PBM binding z-score [2]: 0.401
- PBM binding z-score [3]: 0.304
- PBM binding z-score [4]: 1.84
- PBM binding z-score [5]: 1.06
- PBM binding z-score [6]: 1.38
- PBM binding z-score [7]: 0.625
- PBM binding z-score [8]: 0.251

Sequence: CCGACTTGGGCAGAAAGGTTACCATACCATCCGG
- PBM binding z-score [1]: 1.52
- PBM binding z-score [2]: 0.806
- PBM binding z-score [3]: 0.702
- PBM binding z-score [4]: -0.476
- PBM binding z-score [5]: 1.3
- PBM binding z-score [6]: 0.651
- PBM binding z-score [7]: -0.379
- PBM binding z-score [8]: -0.411

Sequence: CGCGAAAGGTCGTGCTCAGGTGAGTATACCAAAC
- PBM binding z-score [1]: 3.1
- PBM binding z-score [2]: 5.55
- PBM binding z-score [3]: 4.27
- PBM binding z-score [4]: 2.19
- PBM binding z-score [5]: 5.98
- PBM binding z-score [6]: 4.17
- PBM binding z-score [7]: 1.26
- PBM binding z-score [8]: 1.18
